For 68 compounds, displacement results are on record in PubChem BioAssay AID1240 (Sanford-Burnham Center for Chemical Genomics, 2008).

Hit rate of the full screen: of about 50,000 compounds, about 800 (1.6%) showed an effect of 50% or more. Shown is part of a subset that was picked to be rich in strong results.

The target in this experiment is Bcl-2-like protein 10 (Homo sapiens) (UniProt Q9HD36). As to the kind of experiment: Phenotype converters, Bcl-B/TR3 peptide binding displacement, primary biochemical FP (AID 1240).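 Also: 0% = Bcl-B with tracer peptide and DMSO and 100% = tracer peptide lacking Bcl-B.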 Particulars: GST-Bcl-B / FITC-TR3 peptide fluorescence polarization; stronger effect = higher value; compound at 3.75 mg/L. Background: Polarisation of emitted light reports the rotation of a fluorescent probe.
Bcl-2-like protein 10 (Homo sapiens), sequence (Q9HD36 whole entry, looked up): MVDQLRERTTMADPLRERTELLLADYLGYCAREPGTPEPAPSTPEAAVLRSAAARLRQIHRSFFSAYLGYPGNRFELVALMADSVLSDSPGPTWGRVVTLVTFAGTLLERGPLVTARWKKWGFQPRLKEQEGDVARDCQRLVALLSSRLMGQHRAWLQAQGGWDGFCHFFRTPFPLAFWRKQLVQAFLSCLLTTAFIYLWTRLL
On to `COc1ccccc1N1C(=O)NC(=O)/C(=C/c2c(OC)ccc3ccccc23)C1=O`, for which the displacement is 1.1%.

Regarding `O=C(CSc1nnnn1-c1ccccc1)Nc1ccccc1[N+](=O)[O-]`, the displacement was 1.7%. The same measure for `CCc1ccc(C(=O)CC2(O)C(=O)Nc3ccc(Br)cc32)cc1` (stereo not drawn): 2.3%; for `CCOc1ccc(/C=C2\C(=O)NC(C)=C2C(=O)OC)cc1`: 10.8%. Then `CCN(CC)S(=O)(=O)c1ccc(NC(=O)c2ccco2)cc1`, with -5.1%; and `Cc1ccc(-c2cc(NC(=O)c3ccc(Cl)cc3Cl)n[nH]2)cc1`, with 9.9%; and `Cn1c(-n2c(CCN3C(=O)c4ccccc4C3=O)nc3ccccc3c2=O)nc2ccccc21`, with 66.3%. The same measure for `Cc1cccc(NC(=O)CCCN2C(=O)c3cccc4cccc(c34)C2=O)n1`: 0.6%; for `O=C(N/N=C/c1cccs1)c1sc2cc(Cl)ccc2c1Cl`: 7.2%.

`Cc1nc2sc(C(=O)c3ccc(Br)cc3)c(N)c2c(C)c1C`: the displacement was determined as 132%. Then `CCCOc1cccc(C(=O)Nc2ccc3c4c(cccc24)CC3)c1`, with 88.7%; and `CCOC(=O)C1=C(C)N=c2s/c(=C\c3ccco3)c(=O)n2C1c1cccc(OC)c1` (stereo not drawn), with -25.3%. Then `COc1ccc(OC)c(/C=C(\C#N)c2ccc([N+](=O)[O-])cc2)c1`, with 4%; and `CCN(CC)c1ccc(C=C(C#N)C#N)c(OC)c1`, with 91.5%; and `COc1ccc(-c2nc3cc(N)ccc3o2)cc1OC`, with 2.7%. For `CN1CCN(c2ccc3c4c(cccc24)C(=O)c2ccccc2-3)CC1`, the displacement was found to be 2.9%. On to `O=[N+]([O-])c1cc(C(F)(F)F)ccc1N/N=C/c1ccc(F)cc1`, for which the displacement is 6.3%.

Consider `O=C(Nc1ccc2oc(-c3cccnc3)nc2c1)c1cccc(OCc2ccccc2)c1`, for which the displacement is 11%. Then `C(=C\c1ccco1)/C=N/Nc1nnc2c(n1)[nH]c1ccccc12`, with -1.8%; and `COc1ccc(-c2cc(C(=O)Nc3ccccc3F)c3ccccc3n2)c(OC)c1`, with 82.3%; and `O=C(N/N=C/c1ccc(Cl)cc1)c1ccc(O)cc1`, with -1.1%.

Turning to `Cc1ccc(C(=O)Nc2ccc(NC(=O)c3ccco3)c(Cl)c2)cc1C`, the displacement is -8.9%. As to `Cc1ccccc1CNC(=O)CN(c1ccc(Oc2ccccc2)cc1)S(C)(=O)=O`, the displacement is 7.2%. For `Cc1cccc(NC(=O)/C(C#N)=C/c2cn(CC(=O)Nc3ccccc3)c3ccccc23)c1C`, the displacement was determined as -60.5%. As for `O=c1/c(=C\c2cccc(OS(=O)(=O)c3cccc([N+](=O)[O-])c3)c2)sc2nc3ccccc3n12`, the displacement amounted to 101%. The same measure for `O=C1/C(=C/c2c3ccccc3nc3ccccc23)Sc2ccccc21`: -0.5%; for `COc1cccc(OCCOc2cccc(/C=c3\sc4nc5ccccc5n4c3=O)c2)c1`: 4.4%. Consider `COc1cc(OC)c([N+](=O)[O-])cc1/C=C1\C=C(c2ccc(Br)cc2)OC1=O`, for which the displacement was 49.1%. Take `COc1ccc(N2C(=O)NC(=O)/C(=C/c3ccc(I)o3)C2=O)cc1`: the displacement turned out to be 3.6%.

For `O=C(Nc1ccc(-c2nc3ccccc3s2)c(O)c1)c1ccc(-c2cccc([N+](=O)[O-])c2)o1`, the displacement is 6.1%.

`Cc1ccc(C(=O)NCCCN2CCOCC2)c2ccccc12`: the displacement is -1.8%. The same measure for `CCOc1ccc(C(=O)Nc2ccc3c4c(cccc24)CC3)cc1[N+](=O)[O-]`: 14.7%. Then `CCOC(=O)c1c(NC(=O)C(Cl)(Cl)Cl)sc2c1CCC2`, with -3.5%; and `CCOc1ccc(Nc2ccc3noc4c3c2C(=O)c2ccccc2-4)cc1`, with -2%. The same measure for `CCSc1sc(CC)cc1C(=O)O`: 15.4%.

Take `COc1ccc(CC(=O)N2CCN(c3cccc(Cl)c3)CC2)cc1OC`: the displacement is 2%. The same measure for `COC(=O)C1=C(C)N(c2ccc(C)c(C)c2)/C(=C\c2ccc(OCC(=O)Nc3ccccc3OC)cc2)C1=O`: 68%. The same measure for `Cc1ccc(-c2csc(NC(=O)c3sc4ccccc4c3Cl)n2)c(C)c1`: 2.6%.

For the compound `Cc1ccc(NC(=O)CN(c2ccc(Oc3ccccc3)cc2)S(C)(=O)=O)cc1`, the displacement was 5.1%. Take `O=C1C2C(c3ccccc3)C=CC(c3ccccc3)C2C(=O)N1Cc1ccc(F)cc1` (stereo not drawn): the displacement came to -7.7%. The same measure for `COc1ccc(OC)c(NC(=O)CN(c2cc(Cl)cc(Cl)c2)S(C)(=O)=O)c1`: -2.6%; for `CCOc1cccc(-c2cc(C(=O)N3CCN(C)CC3)c3ccccc3n2)c1`: -5.5%. The same measure for `CCC1=NN2C(=N)/C(=C/c3ccc(-c4cccc(C(=O)O)c4)o3)C(=O)N=C2S1`: 1.4%. In the case of `c1ccc(-c2nc(N3CCOCC3)nc3ccccc23)cc1`, the displacement is -1.9%. The same measure for `COc1ccc2c(c1OC)C(=O)OC2Nc1ccccc1Br` (stereo not drawn): -5.8%. Then `C/C(=N\NC(=O)c1cc(C23CC4CC(CC(C4)C2)C3)[nH]n1)c1ccc(N)cc1`, with -8.7%. With `Cc1sc(NC(=O)c2ccc(Br)o2)c(C(N)=O)c1C`, the displacement came out at 10%. Then `O=C(Nc1cccc2nsnc12)c1ccc(Br)o1`, with 69.6%; and `COC(=O)c1ccc(-n2c(C)cc(/C=C3\C(=O)NC(=O)N(c4ccc(OC)cc4)C3=O)c2C)cc1`, with 115%. Then `O=c1[nH]c(/C=C/c2ccccc2)c([N+](=O)[O-])c(=O)[nH]1`, with 18.1%; and `COc1ccc(C2=C/C(=C\c3ccc4c(c3)OCO4)C(=O)O2)cc1`, with 117%; and `Cc1cccc(OCC(=O)Nc2ccccc2Cl)c1C`, with -1.5%. In the case of `COc1ccc(C(=O)NNC(=O)c2cccc(C)c2)c(OC)c1`, the displacement came out at 3.3%. The same measure for `CCOC(=O)C1=C(C)N=c2s/c(=C\c3ccc(O)c(OC)c3)c(=O)n2C1c1ccc(OC)cc1` (stereo not drawn): 4.2%. Then `CC1=C(C#N)C(=O)NC(=O)/C1=C\c1ccc(-c2cccc(Cl)c2)o1`, with 24.7%; and `COc1ccc(N2CC(C(=O)N/N=C/c3cccs3)CC2=O)cc1` (stereo not drawn), with 65%.

`COc1ccc([N+](=O)[O-])cc1-c1ccc(/C=C2\C(=O)NC(=O)N(c3ccc(Cl)cc3)C2=O)o1`: the displacement is 25.1%. The same measure for `O=C1NC(=O)/C(=C\c2cc3c(cc2[N+](=O)[O-])OCO3)S1`: 6.8%. Then `COC(=O)C1=CN(Cc2ccc(OC)cc2)C=C(C(=O)OC)C1c1cccs1`, with 2.9%; and `CN1C(=O)C(=Cc2ccc(-c3ccc(Cl)c(Cl)c3)o2)C(=O)N(C)C1=O`, with -3.8%. Then `O=C(Nc1cccc2ccccc12)c1cc(-c2ccco2)nc2ccccc12`, with 34.2%; and `CCCC1=NN2C(=N)/C(=C/c3ccc(-c4ccc([N+](=O)[O-])cc4Br)o3)C(=O)N=C2S1`, with 129%; and `N/C(=N/c1nc2ccccc2o1)NC(=O)c1sc2ccccc2c1Cl`, with 51.6%.

On to `CCOC(=O)C1=C(C)N=C2SCCN2C1c1ccccc1` (stereo not drawn), for which the displacement stood at -10.4%. The same measure for `CC1CCCCN1C(=O)c1cc2nc(-c3cccs3)cc(C(F)(F)F)n2n1` (stereo not drawn): 18.3%.

With `CCOc1ccccc1/C=N/Nc1nnc(-c2ccccc2)c(=O)[nH]1`, the displacement was determined as -10.7%. Turning to `COc1cc(NC(=O)c2ccc(-c3ccc(Cl)cc3)o2)ccc1NC(=O)c1ccco1`, the displacement was -6.5%. The same measure for `CC(=O)NC1=NC(=O)/C(=C\c2ccc(C(C)C)cc2)S1`: -10.2%.
